High-throughput results from PubChem BioAssay.
mIDH1 inhibitor – human IDH1 R132H inhibition; AID 602179; IDH1-R132H enzyme, NADPH consumption, diaphorase/resazurin fluorescence; Potency, µM (doses to about 76.6 µM), without a hit: at the highest dose activity change, negative = inhibition, usual class: inhibitors; hit rate 0.093% among 390,000; note: % is set by controls: 0 for no effect and ±100 for the full control effect; nearly all actives have a fitted effect of over 65% in size
Target sequence (O75874 whole entry R132H, stated change not applied): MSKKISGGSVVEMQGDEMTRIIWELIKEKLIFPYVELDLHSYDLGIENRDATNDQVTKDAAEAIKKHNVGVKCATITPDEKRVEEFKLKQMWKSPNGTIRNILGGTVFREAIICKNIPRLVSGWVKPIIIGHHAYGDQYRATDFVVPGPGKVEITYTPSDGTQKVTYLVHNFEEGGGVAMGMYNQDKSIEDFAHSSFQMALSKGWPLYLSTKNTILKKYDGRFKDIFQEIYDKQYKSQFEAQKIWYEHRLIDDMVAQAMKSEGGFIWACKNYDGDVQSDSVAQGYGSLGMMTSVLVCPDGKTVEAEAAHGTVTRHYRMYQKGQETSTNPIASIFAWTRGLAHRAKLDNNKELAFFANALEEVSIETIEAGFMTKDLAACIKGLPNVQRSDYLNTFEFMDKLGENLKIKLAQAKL
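IDH1-R132H (0.5 ug/mL dispensed) in pH 7.5 Tris buffer was preincubated 30 min with compound, then given a substrate mix of 0.016 mM NADPH and 2 mM alpha-KG for 80 min at room temperature; remaining NADPH was read by diaphorase/resazurin fluorescence.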
Nrf2 inh – blocks Nrf2 signaling; A549 ARE-Fluc reporter, luciferase luminescence, 18-24 h; Potency, µM (top dose mostly 46 µM), without a hit: top-dose activity change, negative = inhibition, hits mostly inhibitors; hit rate 2.1% among 360,000; AID 504444; note: % is set by controls: 0 for no effect and ±100 for the full control effect; nearly all actives have a fitted effect of over 60% in size
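Two sequential reads on A549 ARE_Fluc cells exposed to compound for 18-24 h: a CellTiter-Fluor fluorescence read for viability, then a luciferase luminescence read for Nrf2/ARE activity.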
ELG1 repair inh – ELG1-dependent DNA repair inhibition; hit rate 2.3% among 330,000; Potency, µM (titrated, usually from 46.1 µM), for the others: at the top dose activity change, negative = inhibition, usual class: inhibitors; AID 504467; HEK293T ELG1-luciferase reporter, luminescence, 16 h; DNA damage induced by 5-fluorouridine; note: % is set by controls: 0 for no effect and ±100 for the full control effect; nearly all actives have a fitted effect of over 55% in size
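Cells (2,000 per well) received 5-fluorouridine plus test compound or DMSO and were incubated 16 hr at 37 °C, 5% CO2. Luciferase activity was read by luminescence 30 min after ONE-Glo addition; signal suppression marked inhibition of damage-induced ELG1 function.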
Nrf2 activator – Nrf2 pathway activation. hit rate 0.31% among 410,000. Potency, µM (series often up to 46.1 µM), inactives show at the highest dose activation, usual class: activators. AREc32 ARE-luciferase reporter (MCF7-derived line), luminescence, 24 h; note: % of control where 0% means no effect; nearly all actives have a fitted effect of over 65% in size
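Steps: seed AREc32_Fluc cells (1000/well, 5% FBS OPTI-MEM); incubate overnight at 37 deg C; add 23 nL compound; incubate 24 hr; add Steady-Glo; hold 30 min RT; read luminescence.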
A549 tox – counter-screen for Nrf2 inhibitors: cytotoxicity in A549 cells; AID 504648; hit rate 0.16% among 390,000; A549 ARE-Fluc cells, CellTiter-Fluor viability, 18-24 h; Potency, µM (titrated, usually from 46 µM), for inactives: at the top dose activity change, negative = cytotoxicity, usual class: inhibitors; note: % is set by controls: 0 for no effect and ±100 for the full control effect
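A549 ARE_Fluc cells in 5% FBS OPTI-MEM were exposed to compounds in concentration-response for 18-24 h at 37 deg C. Viability was read by CellTiter-Fluor fluorescence (Ex 405/Em 525) after 30 min, before the luciferase read.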
* marks the source's active call; other numbers are inactive results. Rows were chosen to be rich in hits. Some 3.8% of all compounds tested hit in one or more screens of this group. Calls come from the whole dose curve; as a rule, active = well fitted curve in the direction sought with a large enough effect; inconclusive = small, poorly fitted or top-dose-only effect, or another doubt; inactive = no such curve, though single readings can be large; an effect the other way counts as inactive or inconclusive. Potency is the fitted concentration of half-maximal effect.

How did Cc1ccc(NC(=O)N(Cc2cn(C)c3ccccc23)C2CCCCC2)cc1C do in these assays?
mIDH1 inhibitor: 8%; Nrf2 inh: inconclusive; Nrf2 activator: 4%; A549 tox: -5%

What do the screens show for `CCCS(=O)(=O)NC(=O)C1(C)CCCN(C(=O)c2cccc(C(F)(F)F)c2)C1` (stereo not given)?
Nrf2 activator: 0%

What do the screens show for `CCCC(=O)N1CCC1(C)C(=O)NS(=O)(=O)c1cccc(Cl)c1` (stereo not given)?
Nrf2 activator: 0%

What do the screens show for `COc1cccc(NC(=O)CN(C)C(=O)c2cccc(S(=O)(=O)N3CCN(c4ccccc4)CC3)c2)c1`?
mIDH1 inhibitor: 0%; Nrf2 inh: inconclusive; ELG1 repair inh: inconclusive; Nrf2 activator: 0%; A549 tox: -1%

Results for C[C@H](CO)N1C[C@H](C)[C@@H](CN(C)C(=O)Nc2ccc3c(c2)OCO3)Oc2c(NC(=O)Nc3ccc(C(F)(F)F)cc3)cccc2C1=O ?
mIDH1 inhibitor: -13%; Nrf2 inh: inconclusive; ELG1 repair inh: 10µM*; Nrf2 activator: -1%; A549 tox: -27%

What do the screens show for `CCOC(=O)C1CCN(C(=O)c2ccc(SC)cc2OC)CC1`?
mIDH1 inhibitor: 7%; Nrf2 inh: 4%; ELG1 repair inh: 1%; Nrf2 activator: 0%; A549 tox: -5%

Results for Cc1ccc2[nH]c(=O)c(CN(CCc3ccccc3)C(c3nnnn3Cc3ccco3)C(C)C)cc2c1 (stereo not given) ?
mIDH1 inhibitor: -15%; Nrf2 inh: inconclusive; ELG1 repair inh: 18µM*; Nrf2 activator: -1%; A549 tox: -18%

What do the screens show for `NC(=O)C1CCN(c2ncnc3c2c(-c2ccccc2)cn3-c2ccccc2)CC1`?
mIDH1 inhibitor: inconclusive; Nrf2 inh: -13%; ELG1 repair inh: 16µM*; Nrf2 activator: 0%; A549 tox: -3%

What do the screens show for `CN1/C(=C\C=O)C(C)(C)c2ccccc21`?
mIDH1 inhibitor: 13%; Nrf2 inh: -26%; ELG1 repair inh: -1%; Nrf2 activator: 0%; A549 tox: 2%

What do the screens show for `COc1ccc(NS(=O)(=O)c2ccc(NC(=O)c3ccc(Br)cc3)cc2)nn1`?
mIDH1 inhibitor: -11%; Nrf2 inh: 21µM*; ELG1 repair inh: -20%; Nrf2 activator: 5%; A549 tox: -4%

How did O=C(NCc1ccc2c(c1)OCO2)c1cc(-c2ccccc2)c(N2CCOCC2)s1 do in these assays?
mIDH1 inhibitor: 2%; Nrf2 inh: inconclusive; ELG1 repair inh: 18µM*; Nrf2 activator: 0%; A549 tox: -2%

What do the screens show for `COc1ccc(-c2n[nH]c(C)c2-c2ccc(Cl)cc2)c(O)c1`?
mIDH1 inhibitor: 18%; Nrf2 inh: -33%; ELG1 repair inh: 0%; Nrf2 activator: 4%; A549 tox: -5%

How did Cc1c(C(=O)Nc2ccc(OC(F)(F)F)cc2)sc2nc3n(c(=O)c12)CCC3 do in these assays?
mIDH1 inhibitor: -3%; Nrf2 inh: 10µM*; ELG1 repair inh: inconclusive; Nrf2 activator: 3%; A549 tox: -17%

Results for COc1ccc(-c2cc3c(o2)CCCC3OCCN2CCOCC2)cc1 (stereo not given) ?
Nrf2 activator: 7%

What do the screens show for `CC(=O)c1ccc(OCCCC(=O)N2CCN(S(=O)(=O)c3ccc(C(C)C)cc3)CC2)cc1`?
mIDH1 inhibitor: 1%; Nrf2 inh: 21µM*; ELG1 repair inh: inconclusive; Nrf2 activator: 0%; A549 tox: -22%

How did CN(c1ccccc1)c1nc(N2CCCC2)nc(-n2ccnc2)n1 do in these assays?
mIDH1 inhibitor: -18%; Nrf2 inh: -27%; ELG1 repair inh: inconclusive; Nrf2 activator: -1%; A549 tox: -10%

What do the screens show for `COc1ccc(NC(=O)Cn2cnc3c(oc4ccccc43)c2=O)cc1OC`?
mIDH1 inhibitor: -7%; Nrf2 inh: -4%; Nrf2 activator: -1%; A549 tox: -15%

What do the screens show for `N=c1c(S(=O)(=O)c2ccc(Cl)cc2)cc2c(=O)n3ccccc3nc2n1CC1CCCO1` (stereo not given)?
mIDH1 inhibitor: 4%; Nrf2 inh: -2%; ELG1 repair inh: 20%; Nrf2 activator: -1%; A549 tox: 3%
